# Out of some 5,500 compounds screened, about 2,000 (36%) were called active. Another 18% or so got no clear call; they are omitted. This is one part of the list. A number with no mark means an inactive call. Rule as the data show it: active = normalized growth mostly below about 0.91 (no sharp cut-off); inconclusive = no clear call, values can overlap the other calls; inactive = mostly above about 0.92.
# Test: chemical genetic growth profiling, strain panel (AID 1159580);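 also: tested at 20 µM; growth read once vehicle control cultures reached saturation at 30 °C; 1 = growth at the plate median or of vehicle wells; lower values mean less growth of the strain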
# Conditions: growth OD
smiles,measurement,setting,value
CCCCOC(=O)c1ccccc1C(=O)OCCCC,normalized growth,"S. cerevisiae deletion strains, locus YJR066W, strain TOR1, hits give low values",0.92
same,normalized growth,"S. cerevisiae deletion strains, locus YJR075W, strain HOC1, hits give low values",0.991
same,normalized growth,"S. cerevisiae deletion strains, locus YKL009W, strain mrt4, hits give low values",0.941
same,normalized growth,"S. cerevisiae deletion strains, locus YKL068W, hits give low values",0.977
same,normalized growth,"S. cerevisiae deletion strains, locus YKL085W, strain MDH1 (second series), hits give low values",0.984
same,normalized growth,"S. cerevisiae deletion strains, locus YKL085W, strain MDH1, hits give low values",0.984
same,normalized growth,"S. cerevisiae deletion strains, locus YKL160W, strain elf1, hits give low values",0.985
same,normalized growth,"S. cerevisiae deletion strains, locus YKL190W, strain CNB1, hits give low values",0.972
same,normalized growth,"S. cerevisiae deletion strains, locus YKR001C, strain vps1, hits give low values",0.983
same,normalized growth,"S. cerevisiae deletion strains, locus YKR026C, strain gcn3, hits give low values",0.986
same,normalized growth,"S. cerevisiae deletion strains, locus YKR091W, strain srl3, hits give low values",0.982
same,normalized growth,"S. cerevisiae deletion strains, locus YLL001W, strain dnm1, hits give low values",0.987
same,normalized growth,"S. cerevisiae deletion strains, locus YLL026W, hits give low values",0.982
same,normalized growth,"S. cerevisiae deletion strains, locus YLL041C, strain sdh2, hits give low values",0.975
same,normalized growth,"S. cerevisiae deletion strains, locus YLR027C, strain aat2, hits give low values",0.974
same,normalized growth,"S. cerevisiae deletion strains, locus YLR039C, strain RIC1, hits give low values",0.941
same,normalized growth,"S. cerevisiae deletion strains, locus YLR058C, strain SHM2, hits give low values",0.968
same,normalized growth,"S. cerevisiae deletion strains, locus YLR102C, strain apc9, hits give low values",0.982
same,normalized growth,"S. cerevisiae deletion strains, locus YLR113W, strain HOG1, hits give low values",0.89
same,normalized growth,"S. cerevisiae deletion strains, locus YLR221C, strain rsa3, hits give low values",0.957
same,normalized growth,"S. cerevisiae deletion strains, locus YLR258W, strain gsy2, hits give low values",0.974
same,normalized growth,"S. cerevisiae deletion strains, locus YLR262C, strain YPT6 (second series), hits give low values",0.838 (active)
same,normalized growth,"S. cerevisiae deletion strains, locus YLR262C, strain YPT6, hits give low values",0.931
same,normalized growth,"S. cerevisiae deletion strains, locus YLR268W, strain sec22, hits give low values",0.96
same,normalized growth,"S. cerevisiae deletion strains, locus YLR320W, strain mms22, hits give low values",0.924
same,normalized growth,"S. cerevisiae deletion strains, locus YLR330W, strain CHS5, hits give low values",0.977
same,normalized growth,"S. cerevisiae deletion strains, locus YLR342W, strain FKS1 (second series), hits give low values",0.875
same,normalized growth,"S. cerevisiae deletion strains, locus YLR342W, strain FKS1, hits give low values",0.948
same,normalized growth,"S. cerevisiae deletion strains, locus YLR357W, strain rsc2, hits give low values",1.02
same,normalized growth,"S. cerevisiae deletion strains, locus YLR370C, strain arc18, hits give low values",0.99
same,normalized growth,"S. cerevisiae deletion strains, locus YLR371W, strain rom2, hits give low values",0.974
same,normalized growth,"S. cerevisiae deletion strains, locus YLR384C, strain iki3, hits give low values",0.99
same,normalized growth,"S. cerevisiae deletion strains, locus YLR418C, strain cdc73, hits give low values",0.978
same,normalized growth,"S. cerevisiae deletion strains, locus YML016C, strain PPZ1, hits give low values",0.992
same,normalized growth,"S. cerevisiae deletion strains, locus YML032C, strain rad52, hits give low values",0.982
same,normalized growth,"S. cerevisiae deletion strains, locus YML120C, strain ndi1, hits give low values",0.983
same,normalized growth,"S. cerevisiae deletion strains, locus YML124C, strain tub3, hits give low values",0.975
same,normalized growth,"S. cerevisiae deletion strains, locus YMR058W, strain fet3, hits give low values",0.992
same,normalized growth,"S. cerevisiae deletion strains, locus YMR078C, strain ctf18, hits give low values",0.979
same,normalized growth,"S. cerevisiae deletion strains, locus YMR125W, strain sto1, hits give low values",0.969
same,normalized growth,"S. cerevisiae deletion strains, locus YMR129W, hits give low values",0.98
same,normalized growth,"S. cerevisiae deletion strains, locus YMR205C, strain PFK2, hits give low values",0.949
same,normalized growth,"S. cerevisiae deletion strains, locus YMR223W, strain ubp8, hits give low values",0.975
same,normalized growth,"S. cerevisiae deletion strains, locus YMR231W, strain pep5, hits give low values",0.996
same,normalized growth,"S. cerevisiae deletion strains, locus YMR263W, strain SAP30, hits give low values",0.977
same,normalized growth,"S. cerevisiae deletion strains, locus YMR307W, strain GAS1, hits give low values",0.713
same,normalized growth,"S. cerevisiae deletion strains, locus YNL067W, strain RPL9B, hits give low values",0.979
same,normalized growth,"S. cerevisiae deletion strains, locus YNL071W, strain lat1, hits give low values",0.944
same,normalized growth,"S. cerevisiae deletion strains, locus YNL128W, strain TEP1, hits give low values",0.98
same,normalized growth,"S. cerevisiae deletion strains, locus YNL153C, strain GIM3, hits give low values",0.998
same,normalized growth,"S. cerevisiae deletion strains, locus YNL183C, strain NPR1, hits give low values",0.911
same,normalized growth,"S. cerevisiae deletion strains, locus YNL209W, strain ssb2, hits give low values",0.99
same,normalized growth,"S. cerevisiae deletion strains, locus YNL233W, strain BNI4, hits give low values",0.994
same,normalized growth,"S. cerevisiae deletion strains, locus YNL248C, strain rpa49, hits give low values",0.987
same,normalized growth,"S. cerevisiae deletion strains, locus YNL250W, strain rad50, hits give low values",0.961
same,normalized growth,"S. cerevisiae deletion strains, locus YNL271C, strain bni1, hits give low values",0.978
same,normalized growth,"S. cerevisiae deletion strains, locus YNL298W, strain CLA4, hits give low values",0.966
same,normalized growth,"S. cerevisiae deletion strains, locus YNL307C, strain MCK1, hits give low values",0.952
same,normalized growth,"S. cerevisiae deletion strains, locus YNL322C, strain KRE1 (second series), hits give low values",0.981
same,normalized growth,"S. cerevisiae deletion strains, locus YNL322C, strain KRE1, hits give low values",0.978
same,normalized growth,"S. cerevisiae deletion strains, locus YNR049C, strain mso1, hits give low values",0.976
same,normalized growth,"S. cerevisiae deletion strains, locus YNR052C, strain pop2, hits give low values",0.971
same,normalized growth,"S. cerevisiae deletion strains, locus YOL006C, strain TOP1, hits give low values",0.94
same,normalized growth,"S. cerevisiae deletion strains, locus YOL012C, strain htz1",0.914
same,normalized growth,"S. cerevisiae deletion strains, locus YOL147C, strain pex11, hits give low values",0.976
same,normalized growth,"S. cerevisiae deletion strains, locus YOR001W, strain rrp6, hits give low values",0.979
same,normalized growth,"S. cerevisiae deletion strains, locus YOR061W, strain CKA2, hits give low values",0.984
same,normalized growth,"S. cerevisiae deletion strains, locus YOR069W, strain VPS5, hits give low values",0.977
same,normalized growth,"S. cerevisiae deletion strains, locus YOR070C, strain gyp1, hits give low values",0.983
same,normalized growth,"S. cerevisiae deletion strains, locus YOR080W, strain dia2, hits give low values",0.99
same,normalized growth,"S. cerevisiae deletion strains, locus YOR083W, strain WHI5, hits give low values",0.98
same,normalized growth,"S. cerevisiae deletion strains, locus YOR106W, strain vam3, hits give low values",0.916
same,normalized growth,"S. cerevisiae deletion strains, locus YOR136W, strain idh2, hits give low values",0.988
same,normalized growth,"S. cerevisiae deletion strains, locus YOR144C, strain elg1, hits give low values",0.973
same,normalized growth,"S. cerevisiae deletion strains, locus YOR184W, strain ser1, hits give low values",0.943
same,normalized growth,"S. cerevisiae deletion strains, locus YOR231W, strain MKK1, hits give low values",0.945
same,normalized growth,"S. cerevisiae deletion strains, locus YOR265W, strain rbl2, hits give low values",0.986
same,normalized growth,"S. cerevisiae deletion strains, locus YOR270C, strain vph1, hits give low values",0.846
same,normalized growth,"S. cerevisiae deletion strains, locus YOR290C, strain snf2, hits give low values",0.975
same,normalized growth,"S. cerevisiae deletion strains, locus YOR316C, strain cot1, hits give low values",0.977
same,normalized growth,"S. cerevisiae deletion strains, locus YPL055C, strain LGE1, hits give low values",0.967
same,normalized growth,"S. cerevisiae deletion strains, locus YPL078C, strain atp4, hits give low values",0.98
same,normalized growth,"S. cerevisiae deletion strains, locus YPL106C, strain sse1, hits give low values",1.02
same,normalized growth,"S. cerevisiae deletion strains, locus YPL240C, strain hsp82, hits give low values",0.969
same,normalized growth,"S. cerevisiae deletion strains, locus YPL241C, strain CIN2, hits give low values",0.976
same,normalized growth,"S. cerevisiae deletion strains, locus YPL256C, strain CLN2, hits give low values",0.973
same,normalized growth,"S. cerevisiae deletion strains, locus YPR119W, strain clb2, hits give low values",0.974
same,normalized growth,"S. cerevisiae deletion strains, locus YPR141C, strain kar3, hits give low values",0.978
same,normalized growth,"S. cerevisiae deletion strains, locus YPR163C, strain tif3, hits give low values",0.97
same,normalized growth,"S. cerevisiae deletion strains, locus YPR167C, strain met16, hits give low values",0.984
same,normalized growth,"S. cerevisiae deletion strains, strain wtn01, hits give low values",0.965
same,normalized growth,"S. cerevisiae strains, strain wild type, hits give low values",0.987
